Source: PubChem BioAssay (several laboratories)
Shown are actives, neighbours in structure and some others; about 5.3% of the full set was active somewhere.
PfM18AAP inh – PfM18AAP enzyme inhibition | recombinant PfM18AAP, H-Glu-NHMec fluorogenic cleavage | inhibition, % at 7.35 µM | actives 1.2% (n = 290,000) | AID 1822;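 active = inhibition above the campaign mean inhibition over all tested compounds plus 3 SD, cut at about 28% in these data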;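 also: 0% = plate median of test compound wells and 100% = 2 mM ZnCl2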
Mot1-301 SUMO – inhibitors of SUMOylation pathway: yeast Mot1-301 growth rescue; actives 1% (n = 320,000); growth rescue, % at 18.8 µM; AID 2716; S. cerevisiae Mot1-301 growth rescue, ATP luminescence, 38.5C; percent above DMSO median, 100 means doubled;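 active = every valid replicate shows activation above 250% relative to neutral control wells; inactive = the rest, any valid replicate at or below 250%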;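 also: OY570 slx delta 5 strain wells were the positive control but not used for scaling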
ALR H2O2 inh – blocks human ALR sulfhydryl oxidase activity | P55789 | purified ALR, DTT oxidation, H2O2 HRP-luminol luminescence | inhibition, % (no concentration beside the values) | actives 3.8% (n = 290,000);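 active = mean replicate inhibition above about 79%, with every replicate also reaching it, limit read from the data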
Target sequence (P55789 whole entry, looked up): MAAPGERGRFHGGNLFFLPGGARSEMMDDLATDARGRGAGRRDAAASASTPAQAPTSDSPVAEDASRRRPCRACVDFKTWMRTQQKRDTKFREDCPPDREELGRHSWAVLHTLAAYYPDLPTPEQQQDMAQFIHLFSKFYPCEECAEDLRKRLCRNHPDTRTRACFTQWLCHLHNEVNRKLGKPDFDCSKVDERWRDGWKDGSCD
HIF activator – HIF pathway transcriptional activation. U2OS HRE-luciferase reporter, luminescence; normalized: DMSO 0%, desferrioxamine 100%. activation, % at 7.5 µM (by protocol). actives 0.32% (n = 300,000). AID 1910;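 active = mean activation of at least 10% of the iron chelator positive control signal, with at least half of replicates also reaching 10%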
Mot1 SUMO dose – inhibits SUMO pathway, affecting Mot1-301 yeast growth | growth activity, percent, % at 42 µM | 2,300 tested, under 10 active | shares compounds with Mot1-301 SUMO | S. cerevisiae Mot1-301 galactose growth, ATP luminescence, 24 h; -100 = growth of slx-deleted rescue strain | AID 493004;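 active = Signal drops as the depositor expects, and the fitted half-maximal dose is no more than ten times the top valid tested dose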;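 also: more negative values mean stronger growth rescue toward the control strain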
* = called active by the depositor; . = not tested or not shown; + = active, no number; ! = not active in a repeat.

SMILES	PfM18AAP inh	Mot1-301 SUMO	ALR H2O2 inh	HIF activator	Mot1 SUMO dose
CCOc1ccc(C(=O)NCC(=O)NNC(=O)c2ccco2)cc1OCC	.	-4	0	.	.
COC(=O)c1ccc(COc2c(F)c(F)cc(F)c2F)o1	-1	94	.	-7	.
O=C(CCN1CCCCO1)N1CCCC(Nc2cccc(F)c2)C1 (stereo not given)	-5	-22	64	0	.
COc1ccccc1CC(=O)N1CCOCC1	-10	878*	-2	0	0
COc1cc(NC(=O)COc2ccc(C)c(C)c2)ccc1NC(=O)c1ccco1	5	-21	-14	1	.
CCC(C(=O)N/N=C(\C)c1cccnc1)c1ccccc1 (stereo not given)	-2	-4	-4	0	.
O=C(Nc1ccccn1)c1ccc(CN(c2ccccc2)S(=O)(=O)c2ccccc2)cc1	-12	505*	5	-1	0
CC(C)c1ccc(S(=O)(=O)Nc2ccc3c(c2)OCO3)cc1	.	44	.	.	.
N#C/C(=C\c1cn(-c2ccccc2)nc1-c1cccnc1)c1nnc2n1CCCCC2	2	397*	22	0	0
COc1nc(-c2ccccc2)cc(-c2ccc(OC)c(OC)c2)n1	-1	-15	-1	.	.
COc1ccc(C2=NS(=O)(=O)N(C)C(C(=O)N3CCc4ccccc4C3)=C2)cc1OC	2	-6	2	0	.
CCCN(CCC)S(=O)(=O)c1ccc(C(=O)N2CCCc3ccccc32)cc1	4	-14	-4	-1	.
Cc1ccc(S(=O)(=O)Nc2n[nH]nc2C(=O)NC2CCCCC2)cc1	-3	517*	-1	0	0
Cc1sc2c(c1C)C(=O)/C(=C\Nc1ccncc1)S(=O)(=O)N2C	22	1	0	0	.
COc1cccc(S(=O)(=O)Nc2cccc(C(=O)N3CCOCC3)c2)c1	0	478*	-3	1	0
O=C(COC(=O)c1c(F)cccc1F)c1ccc[nH]1	2	596*	.	1	0
Cc1cc(C)cc(OCC(=O)Nc2ccc(N3CCN(C(=O)c4ccco4)CC3)cc2)c1	1	793*	-3	0	-1
COc1ccc(C(=O)Nc2cccc(NC(=O)c3ccc(OC)c(OC)c3)n2)cc1OC	1	11	.	1	.
O=C(CCNC(=O)c1ccc([N+](=O)[O-])cc1)NNC(=O)c1ccccc1F	.	-14	-6	.	.
COc1ccccc1OCCNC(=O)CNC(=O)c1ccc(C(C)(C)C)cc1	.	-3	.	.	.
CCCCCCCCCCOC(=O)Cn1c(COc2ccc(OC)cc2)[n+](C)c2ccccc21	2	563*!	-23	1	-2
COc1ccc2c(c1)[C@H]1[C@H](CO2)[C@H](c2ccccc2)[C@]2(C)C(=O)Nc3cc(F)ccc3C(=O)N12	.	376*	0	.	-1
O=C(CN1CCN(Cc2ccccc2)CC1)N/N=C/c1c[nH]c2ccccc12	-1	3	-2	0	.
CC(C)(C)C1CCC(OCC(O)CN2CCN(Cc3ccccc3)CC2)CC1 (stereo not given)	2	102	-46	0	.
